# Laboratory results: PubChem BioAssay AID463200 (Sanford-Burnham Center for Chemical Genomics, 2010)
# Some of the results follow. Unmarked numbers belong to inactive results. Cut-off read from the data, not from the text of the source: active = z-score above about 6.3; inactive = the rest.
# Test: toxicity to mouse AML12 liver cells – imaging, DAPI nuclear morphology imaging, counter-screen for hepatic lipid droplet formation project (AID 463200);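 note: compound exposure lasted overnight at 37 °C before fixation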
# Conditions: AML12 mouse hepatocytes, DAPI nuclear morphology cytotoxicity imaging; at 5 µM; hits give high values; cells fed 100 µM oleate overnight
row,SMILES,z-score
1,COc1cc(/C=N/NC(=O)Nc2ccccc2)ccc1OCCOc1ccccc1C,4.44
2,CCOC(=O)C1=C(CC)OC(N)=C(C#N)C1c1ccc(F)cc1F (stereo unspecified),-0.275
3,COc1ccc(C(C(=O)NC(C)(C)C)N(Cc2ccc(F)cc2)C(=O)CCC(=O)Nc2cc(C)on2)cc1 (stereo unspecified),-0.0925
4,COCCCNC(=O)CN1C(=O)CSc2ccc(S(=O)(=O)N3CCOCC3)cc21,-0.296
5,O=C1Nc2ccc(Br)cc2/C1=N/N=C/C1=C(N2CCOCC2)C(=C\c2ccccc2)/CC1,-1.9
6,CCOc1ccc(CCNC(=O)CCc2nnc3ccc(N4CCCC4)nn23)cc1OCC,-0.773
7,O=C(CN1CCc2cc3c(cc2C1)OCCCO3)Nc1ccccc1,0.947
8,COc1ccc(Cl)cc1NC(=O)CN(C)C(=O)CCCc1c[nH]c2ccccc12,0.989
9,CC(C)(C)NC(=O)Cn1cnc2cc([N+](=O)[O-])ccc2c1=O,-1.05
10,Cn1c(=O)[nH]c(=O)c2c1nc(N1CCN(C(c3ccccc3)c3ccccc3)CC1)n2CCO,0.0379
11,CCCCN1C(=O)/C(=C/C=C2/C=Cc3ccccc3N2CC)SC1=S,-0.15
